The sample as a whole holds a higher share of hits than the screen did.
Pf Dd2 inh – qHTS Primary assay for Inhibitors of Plasmodium falciparum Dd2 growth in vitro; Potency, µM (top dose mostly 28.9 µM), actives largely listed as inhibitors; 120,000 tested, 4.3% active; P. falciparum Dd2 growth, SYBR Green, 72 h; AID 1347417, 2020; active = well fitted inhibition curve with a large enough effect; also: nearly all actives have a fitted effect of over 65% in size
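Infected erythrocytes (Dd2, 0.3% parasitemia, 2.5% hematocrit final) are added to compound in RPMI-1640/Albumax II medium, grown 72 h at 37C in low oxygen, then lysed with saponin/Triton-X containing SYBR Green and read by fluorescence.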
A number is an active result; i = inactive; [ ] = remark or other dose.

SMILES | Pf Dd2 inh
c1cc(-c2ccnc(NCC3(N4CCOCC4)CCCCC3)n2)ccn1 | i
Cc1c(NC(=O)CCc2cc3n(n2)CCNC3)cccc1-c1nncn1C | i
Cc1ccc(NC(=O)N[C@H]2C[C@@](O)(C(=O)N[C@H](Cc3ccccc3)C(N)=O)C[C@@H](O)[C@@H]2O)cc1 | i
O=C(CCC1CCN(C(=O)CSc2ncccn2)CC1)NCC1CCCO1 (stereo not drawn) | i
COc1ccc(-c2cc3c(nc2-c2ccccc2)nc(C(=O)NCCN(C)C)n3C)cn1 | 7.1µM
Cc1ccc(C)c(CNC(=O)C2(c3ccc(NS(C)(=O)=O)cc3)CCCCC2)c1 | i
Cn1c(=O)n([C@H]2CCCN(C(=O)Nc3ccc4c(c3)OCCO4)C2)c2ncccc21 | i
CC[C@H]1CN(C(=O)NC2CCCCC2)CC[C@H]1CC(=O)Nc1nccs1 | i
Cc1ccncc1C(=O)N1CCCC(c2nc(-c3cccnc3)no2)CCNC(=O)CC1 (stereo not drawn) | i
COc1ccccc1N1CCN(c2ccc(-c3nc(-c4ccccc4C)no3)cc2[N+](=O)[O-])CC1 | i
Cc1ccccc1Nc1nn2c(=O)c3ccc(C(=O)N4CCCC(C)C4)cc3nc2s1 (stereo not drawn) | i
CCNc1ncnc2sc3c(c12)CCN(Cc1ccc[nH]1)C3 | 1µM
Cc1cccc(C2C=C(c3ccc(C)c(C)c3)Nc3nnnn32)c1 (stereo not drawn) | 11µM
COCCc1nncn1C1CCN(S(=O)(=O)c2cc(F)ccc2F)CC1 | i
CN1CCC(NC(=O)c2n[nH]c3c2CN(C(=O)c2cc(F)cc(F)c2)CC3)CC1 | i
CC(=O)NCC(=O)N1C[C@@H](COCC2CC2)[C@H](c2ccncc2)C1 | i
CC(C)(C)OC(=O)N1CCC(c2c(C(=O)N3CCN(C(=O)c4ccco4)CC3)cnn2-c2ccc(Cl)cc2)CC1 | i[5.79 µM]
CCN1CCN(C(=O)c2cc(-c3ccccc3)cn2C)CC1 | i
CCc1ccc(NC(=O)N2CC=C(c3c[nH]c4ccccc34)CC2)cc1 | i
C1CCC2(CC1)C(OCC1CC1)CN2C1CCNCC1 (stereo not drawn) | 4µM
CS(=O)(=O)c1ccc(OCC2(CNC(=O)c3cnccn3)C[C@@H](O)[C@@H](O)C2)cc1 (stereo partly drawn) | i
Cn1c(SCc2ccc(F)cc2)nc2ccc(C(=O)NCc3cccc(Cl)c3)cc21 | 10µM
N#Cc1ccc(CN2CCC3(COC(=O)N3Cc3ccccc3)C2)cc1 (stereo not drawn) | i
CCc1ccccc1N1CC(c2nc3ccccc3n2CCCCOc2ccccc2OC)CC1=O (stereo not drawn) | i
O=C(c1ccc2c(c1)OCO2)N1CCC2(CNc3ccccc3[S+](=O)([O-])N2)C1 (stereo not drawn) | i
SMILES | Pf Dd2 inh
Cn1cccc1C(=O)N1CCCN(Cc2ccncc2)C(c2ccccc2)CC(=O)NCC1 (stereo not drawn) | 2.5µM
CC(=O)c1cc(C(=O)N2C[C@@H](CN3CCCN(C)CC3)[C@@H](CO)C2)cs1 | i
COc1ccc(Cl)cc1NC(=O)Nc1c[nH]c(=O)[nH]c1=O | i
COc1ccccc1Cn1cnc2cccnc21 | i
CS(=O)(=O)N1CCC(OC2CCN(C(=O)NCc3ccccc3)CC2)CC1 | i
COCc1ccc(C(=O)N2CC[C@](C)(O)[C@H](C)C2)s1 | i
O=C1NCCCCCCN[C@H]2C[C@H](C(=O)N3CCc4ccccc4C3)C[C@@H]12 | 6.31µM
CN(C)C(=O)c1csc(N2CCN(c3cccc(Cl)c3)CC2)n1 | i
O=C1NC(=NC2CCCCC2)C2(CCN(Cc3cccnc3)CC2)N1c1cc(F)cc(F)c1 | i
Cc1cccc(NC(=O)CSc2nnc(C)c(=O)[nH]2)c1 | i
Cn1cc(C(=O)N2CCN(c3ccccc3)CC2)c(=O)c2cc(S(=O)(=O)N3CCCC3)ccc21 | 1.6µM
CCOC(=O)c1ccc(NC(=O)c2cc3sccc3n2Cc2ccc(Cl)cc2)cc1 | i
COc1ccc(CN2CCC3(CC2)C(=NC2CCCC2)NC(=O)N3c2cc(F)cc(F)c2)cc1 | i
Cc1ncccc1C(=O)N1CCC(N2CC3CC(C2)[C@H]2CCCC(=O)N2C3)CC1 (stereo partly drawn) | i
COc1ccc(-c2cnc([C@@H]3COCCN3Cc3ccc(C)cc3)[nH]2)cc1 | i
CC(C)C[C@H]1NC(=O)[C@@H]2C[C@@H](n3nnc(C(N)=O)c3C(N)=O)CCN2C1=O | i
Cc1cn2nc(C(=O)NCc3ccc(F)cc3)cc2c(=O)[nH]1 | i
COCc1nc(C2CCN(C(=O)Nc3ccc4c(c3)OCCO4)C2)no1 (stereo not drawn) | i
FC(F)(F)c1ccccc1-c1cc(-c2cccnc2)c2cncn2c1 | i
COCCn1c(=N)c(C(=O)NC2CCCC2)cc2c(=O)n3cc(C)ccc3nc21 | i
Cc1ccc(NC(=O)CSc2nc3n[nH]c(C)c3c(=N)n2-c2ccccc2C)cc1C | 8.9µM

Source: PubChem BioAssay
